Pol eta inh-1 = qHTS for Inhibitors of Polymerase Eta. DNA polymerase eta (Homo sapiens), Q9Y253. recombinant Pol eta, fluorescent DNA replication assay. Potency, µM (top dose mostly 114 µM), hits mostly inhibitors. hit rate 1.2% among 390,000
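Pol eta at 10 nM preincubated with compounds 15 min at room temperature; reaction started with fluorescent substrate (50 nM final) and read kinetically at 0 and 10 min.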
Pol iota inh = qHTS for Inhibitors of Polymerase Iota; Potency, µM (titrated, usually from 115 µM), hits mostly inhibitors; hit rate 1% among 390,000; AID 588590, 2011; Pol iota fluorescent replication assay, 10 min
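Pol iota at 10 nM preincubated 15 min with compounds at room temperature; reaction started with fluorescent substrate, 50 nM final. Fluorescence read kinetically at 0 and 10 min; buffer-only wells as negative control.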
Pol beta inh = qHTS Assay for Inhibitors of DNA Polymerase Beta | Pol beta primer extension/strand displacement, fluorescence kinetic | hit rate 1.3% among 340,000 | P06746 | Potency, µM (series often up to 114 µM), actives largely listed as inhibitors | AID 485314, 2010
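Values derive from four-parameter Hill fits of normalized kinetic data: reads at 0 and 10 min following addition of 50 nM substrate to 10 nM Pol beta preincubated 15 min with compound.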
FEN1 inhibitor = qHTS Assay for the Inhibitors of Human Flap endonuclease 1 (FEN1); AID 588795, 2011; Recombinant FEN1 flap cleavage, fluorescence, 15 min; Potency, µM (doses to about 114 µM), most hits filed as inhibitors; P39748; hit rate 0.35% among 390,000; further: nearly all actives have a fitted effect of over 65% in size
Target sequence (P39748 whole entry, looked up): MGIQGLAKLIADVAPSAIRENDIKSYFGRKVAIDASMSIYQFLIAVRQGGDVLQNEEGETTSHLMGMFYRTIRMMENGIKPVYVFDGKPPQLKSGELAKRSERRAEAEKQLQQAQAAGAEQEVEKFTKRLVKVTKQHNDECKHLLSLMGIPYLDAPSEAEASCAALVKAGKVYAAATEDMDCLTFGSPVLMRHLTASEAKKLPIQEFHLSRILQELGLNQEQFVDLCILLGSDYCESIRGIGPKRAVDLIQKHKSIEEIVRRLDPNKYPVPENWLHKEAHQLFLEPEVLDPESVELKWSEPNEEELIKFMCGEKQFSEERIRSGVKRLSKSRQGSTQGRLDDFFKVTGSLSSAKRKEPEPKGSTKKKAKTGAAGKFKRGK
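With each library titrated from low to high concentration, compounds met 10 nM FEN1 for 15 min at room temperature before 50 nM substrate was added; readings at 0 and 15 min fed four-parameter Hill curve fits.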
WRN inhibitor = qHTS for Inhibitors of WRN Helicase; Bifunctional 3'-5' exonuclease/ATP-dependent helicase WRN (Homo sapiens), Q14191; WRN helicase unwinding, fluorescent forked duplex, kinetic; Potency, µM (doses to about 114 µM), usual class: inhibitors; hit rate 0.46% among 360,000; further: nearly all actives have a fitted effect of over 55% in size
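Kinetic fluorescence helicase assay: unwinding of a quenched forked DNA duplex (100 nM final) with 2 mM ATP final raises red fluorescence (525/598 nm). Compounds sat 15 min at room temperature with 20 nM WRN beforehand.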
Pol kappa inh-1 = qHTS for Inhibitors of Polymerase Kappa; hit rate 0.53% among 400,000; DNA polymerase kappa (Homo sapiens), Q9UBT6; purified Pol kappa, fluorescent DNA synthesis assay, 10 min; Potency, µM (series often up to 107 µM), hits mostly inhibitors; AID 588579, 2011
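Here, compound and 10 nM enzyme are combined for 15 min at room temperature; adding 50 nM substrate (final) starts DNA synthesis, tracked by fluorescence at 0 and 10 min against buffer-only wells.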
POLI cherry-pick = qHTS for Inhibitors of Polymerase Iota: Confirmatory Assay for Cherry-picked Compounds. shares compounds with Pol kappa inh-1. hit rate 77% among 1,500. Potency, µM, usual class: inhibitors. Pol iota primer extension, TAMRA/BHQ fluorescence
GALK inh confirm = Confirmation Assay for Inhibitors of Human Galactokinase (GALK). shares compounds with Pol eta inh-1. purified GALK, Kinase-Glo ATP depletion luminescence. Potency, µM (titrated, usually from 115 µM), hits mostly inhibitors. hit rate 70% among 150. AID 2015, 2009
Target sequence (P51570 whole entry, looked up): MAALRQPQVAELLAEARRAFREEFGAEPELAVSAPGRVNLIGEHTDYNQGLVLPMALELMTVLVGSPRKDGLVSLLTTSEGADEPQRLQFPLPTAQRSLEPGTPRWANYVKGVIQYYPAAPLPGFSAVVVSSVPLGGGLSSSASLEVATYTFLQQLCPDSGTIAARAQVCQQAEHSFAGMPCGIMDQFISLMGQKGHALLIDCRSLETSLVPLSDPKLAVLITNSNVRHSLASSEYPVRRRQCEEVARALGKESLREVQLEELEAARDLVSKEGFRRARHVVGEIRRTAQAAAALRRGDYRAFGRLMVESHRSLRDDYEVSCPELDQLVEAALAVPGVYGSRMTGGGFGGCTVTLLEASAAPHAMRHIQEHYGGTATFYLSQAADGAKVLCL
Redox cycling = Confirmatory Assay for Inhibitors of Human Galactokinase (GALK): Phenol-HRP redox assay counterscreen | shares compounds with Pol eta inh-1 | Phenol red-HRP H2O2 redox cycling, absorbance 600 nm | Potency, µM (series often up to 115 µM), actives largely listed as inhibitors | hit rate 40% among 150 | AID 2035, 2009
HEK293 viability = Secondary Assay for Inhibitors of Human Galactokinase (GALK): HEK-293 Cell Viability Assay | shares compounds with Pol eta inh-1 | HEK-293 viability, ATP luminescence (CellTiter-Glo), 24/48 h | Potency, µM (highest dose often 46.1 µM), hits mostly inhibitors | hit rate 10% among 170 | AID 2547, 2010
Pol kappa inh-2 = qHTS for Inhibitors of Polymerase Kappa: Confirmatory Assay for Cherry-picked Compounds; AID 720501, 2013; purified Pol-kappa, fluorescent strand-displacement substrate; Potency, µM, usual class: inhibitors; shares compounds with Pol eta inh-1; hit rate 76% among 920
Pol eta inh-2 = qHTS for Inhibitors of Polymerase Eta: Confirmatory Assay for Cherry-picked Compounds; shares compounds with Pol eta inh-1; Pol eta primer extension, TAMRA/BHQ fluorescence, 10 min; Potency, µM, hits mostly inhibitors; hit rate 64% among 2,600; AID 720502, 2013
Of the large screens only hits and unclear results are named; the others gave an inactive call (follow-up assays come after a bar, where shown). The list is not random: actives were taken first. Their share in the collection is about 2.4%. The call rests on the fitted dose curve; in most records, active means well fitted curve in the direction sought with a large enough effect; inconclusive means small, poorly fitted or top-dose-only effect, or another doubt; inactive means no such curve, though single readings can be large; an effect the other way counts as inactive or inconclusive.

O=[N+]([O-])c1cc(/C=N/n2c(-c3ccncc3)n[nH]c2=S)ccc1Cl	Pol eta inh-1 50µM, Pol iota inh 13µM, Pol beta inh 2.5µM, FEN1 inhibitor 50µM, WRN inhibitor inconclusive, Pol kappa inh-1 inconclusive | POLI cherry-pick 17 | Pol eta inh-2 43
CCOC(=O)C1(CCCc2ccccc2)CCN(Cc2cnc(C)s2)CC1	none
COc1ccc(-c2nc3cc(C)c(Br)c(C)n3c2Cc2cccc(F)c2)cc1OC	none (no result: Pol eta inh-1, Pol iota inh, Pol beta inh, FEN1 inhibitor, Pol kappa inh-1)
Cc1ccc(C)c(SCC(=O)OCC(=O)c2ccco2)c1	Pol eta inh-1 35µM, Pol iota inh 20µM, Pol beta inh 22µM, FEN1 inhibitor inconclusive, WRN inhibitor inconclusive, Pol kappa inh-1 inconclusive | POLI cherry-pick inconclusive | Pol eta inh-2 inconclusive
COc1ccc(C(=O)N/N=C/c2ccc(OC(=O)c3cccc4ccccc34)c([N+](=O)[O-])c2)cc1	Pol eta inh-1 inconclusive, Pol iota inh inconclusive, Pol beta inh 11.2µM, Pol kappa inh-1 inconclusive | POLI cherry-pick inconclusive | Pol kappa inh-2 67
Cc1ccc(-n2cc(CN3CCCN(C=O)CC3)c(-c3ccc(F)cc3)n2)cc1	none
COc1ccc(-c2cc(-c3ccco3)[nH]c(=O)c2C#N)cc1	Pol eta inh-1 inconclusive, Pol beta inh inconclusive
Cc1ccc(C)c(SCC(=O)NCc2ccco2)c1	Pol beta inh inconclusive
O=C(NC(=O)c1csnn1)Nc1ccccc1Cl	none
Cc1ccc(S(=O)(=O)Cc2ccc(C(=O)N3CCCCCC3)o2)cc1	none
Cn1c(N)c(C(=O)COC(=O)Cc2cccs2)c(=O)n(C)c1=O	none (no result: Pol beta inh)
O=C(Nc1ccc(-c2nc3ncccc3o2)cc1)c1ccc([N+](=O)[O-])o1	Pol eta inh-1 11.2µM, Pol iota inh inconclusive, Pol beta inh 50.1µM | POLI cherry-pick 75.2 | Pol eta inh-2 75.7
CCC(=O)Nc1ccc(C(=O)COC(=O)c2nc3nccc(C)n3n2)cc1	Pol eta inh-1 3.5µM, Pol iota inh 4µM, FEN1 inhibitor inconclusive, WRN inhibitor inconclusive, Pol kappa inh-1 inconclusive (no result: Pol beta inh) | POLI cherry-pick 17 | Pol kappa inh-2 17 | Pol eta inh-2 27
CC/C=C\C/C=C\C/C=C\CCCCCCCCCCCC(=O)O	none (no result: Pol eta inh-1, Pol iota inh, Pol beta inh, FEN1 inhibitor, WRN inhibitor)
Cn1nc(-c2ccc(Cl)cc2)nc2c(=O)n(C)c(=O)nc1-2	Pol beta inh inconclusive (no result: Pol eta inh-1, WRN inhibitor) | POLI cherry-pick 1.2 | GALK inh confirm 1.2µM | Redox cycling 1.1µM | HEK293 viability 14µM | Pol eta inh-2 1.1
COc1cc(/C=C2\C(=N)N3N=C(C(C)C)SC3=NC2=O)ccc1OCCOc1ccc(NC(C)=O)cc1	none
Cc1ccc(C(=O)NCC(=O)OCC(=O)N2CC(C)OC(C)C2)cc1 (centres undefined)	none (no result: Pol beta inh)
O=C(N/N=C/c1ccc(-c2ccccc2C(=O)O)o1)c1cccs1	Pol eta inh-1 17.8µM, Pol iota inh 20µM, Pol beta inh 14.1µM, FEN1 inhibitor inconclusive, WRN inhibitor inconclusive, Pol kappa inh-1 25.1µM | POLI cherry-pick inconclusive | Pol eta inh-2 60.1
COc1ccc(C(=O)c2sc3nc(-c4ccccc4)ccc3c2N)cc1OC	Pol eta inh-1 inconclusive, Pol iota inh inconclusive, Pol beta inh 13µM, FEN1 inhibitor inconclusive, WRN inhibitor inconclusive, Pol kappa inh-1 inconclusive | POLI cherry-pick inconclusive | Pol eta inh-2 67
O=C(CSc1nc(-c2ccccc2)nc2c1Cc1ccccc1O2)Nc1ccc(C(=O)O)cc1	Pol eta inh-1 7.9µM, Pol iota inh inconclusive, Pol beta inh 2µM, FEN1 inhibitor inconclusive, WRN inhibitor inconclusive, Pol kappa inh-1 10µM | POLI cherry-pick 9.5 | Pol kappa inh-2 42 | Pol eta inh-2 inconclusive
Cn1nc(-c2cccnc2)nc2c(=O)n(C)c(=O)nc1-2	none (no result: Pol eta inh-1, Pol beta inh, WRN inhibitor) | POLI cherry-pick 1.7 | Pol eta inh-2 2.4
O=c1oc2ccccc2c2oc3cc(O)c(O)cc3c12	Pol eta inh-1 4.47µM, Pol iota inh 3.16µM, FEN1 inhibitor 44.7µM, WRN inhibitor 44.7µM, Pol kappa inh-1 5.01µM | POLI cherry-pick 21.2 | Pol kappa inh-2 67 | Pol eta inh-2 21.3
O=C1C(=Cc2cccc(O)c2O)SC(=S)N1CCCN1CCOCC1	Pol eta inh-1 20µM (no result: Pol iota inh, Pol beta inh, FEN1 inhibitor, Pol kappa inh-1) | POLI cherry-pick inconclusive | Pol eta inh-2 inconclusive
O=C(CCc1ccco1)CCc1ccco1	Pol eta inh-1 inconclusive, Pol iota inh 25µM, Pol kappa inh-1 inconclusive (no result: Pol beta inh) | POLI cherry-pick inconclusive | Pol kappa inh-2 34 | Pol eta inh-2 76
O=C1Nc2ccc(Br)cc2/C1=C/C(=O)c1ccc2c(c1)OCO2	Pol iota inh inconclusive
O=C(NCc1ccco1)c1ccc([N+](=O)[O-])o1	Pol eta inh-1 39.8µM, Pol iota inh 10µM, Pol beta inh 12.6µM, WRN inhibitor inconclusive, Pol kappa inh-1 inconclusive | POLI cherry-pick 42.3 | Pol eta inh-2 53.6
COC(=O)c1c(NC(=O)c2ccc(Br)s2)sc2c1CCC2	Pol iota inh inconclusive, WRN inhibitor inconclusive
O=C(O)c1ccc(/C=C2\COc3ccccc3C2=O)cc1	Pol eta inh-1 inconclusive, Pol iota inh inconclusive, WRN inhibitor inconclusive | Pol eta inh-2 inconclusive
COc1ccc(C(=O)OCc2cc(=O)n3nc(-c4cccs4)sc3n2)cc1	Pol eta inh-1 inconclusive, Pol iota inh inconclusive, Pol beta inh inconclusive (no result: WRN inhibitor) | Pol eta inh-2 inconclusive
Cc1cc(=O)[nH]c(N/N=C/c2c(O)n(-c3ccccc3)c(=O)c3ccccc23)n1	Pol eta inh-1 22.4µM, Pol beta inh 44.7µM, WRN inhibitor inconclusive | POLI cherry-pick 75.2 | Pol eta inh-2 60.1
